Rows were chosen to be rich in hits. Some 1.9% of all compounds tested hit in one or more screens of this group.
USP2a inh = qHTS Assay for Inhibitors of Ubiquitin-specific Protease USP2a Using CHOP2 as the Reporter; Ubiquitin carboxyl-terminal hydrolase 2 (Homo sapiens), O75604; USP2 core, Ub-CHOP2 coupled fluorogenic reporter, 485/531; Potency, µM (titrated, usually from 38.3 µM), for the others: at the highest dose activity change, negative = inhibition, usual class: inhibitors; hit rate 0.01% among 330,000;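 note: potency is the fitted concentration of half-maximal effect; plate controls were DMSO wells for no effect and full inhibition by NEM control for full effect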
Target sequence (O75604 whole entry, looked up): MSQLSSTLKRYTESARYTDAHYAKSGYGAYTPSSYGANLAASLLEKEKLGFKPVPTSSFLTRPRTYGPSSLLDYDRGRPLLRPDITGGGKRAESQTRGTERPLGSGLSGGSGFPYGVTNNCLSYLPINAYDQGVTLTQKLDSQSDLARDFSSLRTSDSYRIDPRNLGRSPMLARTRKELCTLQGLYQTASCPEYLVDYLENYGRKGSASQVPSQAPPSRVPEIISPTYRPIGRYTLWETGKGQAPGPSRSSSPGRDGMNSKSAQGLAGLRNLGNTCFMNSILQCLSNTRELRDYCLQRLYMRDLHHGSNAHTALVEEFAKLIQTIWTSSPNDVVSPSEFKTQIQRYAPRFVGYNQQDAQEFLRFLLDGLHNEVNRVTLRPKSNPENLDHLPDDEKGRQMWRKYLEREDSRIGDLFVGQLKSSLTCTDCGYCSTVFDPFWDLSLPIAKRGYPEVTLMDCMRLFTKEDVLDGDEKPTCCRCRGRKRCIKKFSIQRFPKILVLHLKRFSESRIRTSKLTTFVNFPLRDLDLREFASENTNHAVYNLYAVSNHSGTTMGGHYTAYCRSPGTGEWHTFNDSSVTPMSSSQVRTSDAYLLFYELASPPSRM
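Cell-free coupled assay: 10nM USP2 core preincubated 30min RT with compound in Tris-HCl pH 8.0/CaCl2/CHAPS buffer, then 25nM Ub-CHOP2 and 25nM reporter substrate; fluorescence (Ex 485/Em 531) read after 60min RT, normalized to NEM inhibition, concentration-response curves fitted.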
Pin1 inh = qHTS Assay to Find Inhibitors of Pin1; AID 504891, 2011; Potency, µM (highest dose often 115 µM), inactives show at the highest dose activity, negative = inhibition, hits mostly inhibitors; Peptidyl-prolyl cis-trans isomerase NIMA-interacting 1 (Homo sapiens), Q13526; hit rate 0.009% among 390,000; Pin1 FP peptide displacement, HiFluor488, 10 min; active = well fitted inhibition curve with a large enough effect in the polarisation, with a control signal flat, not every such curve was filed as active; inconclusive = small, poorly fitted or top-dose-only effect, or effect the other way, or a change in a side signal; inactive = no such curve, though single readings can be large or run the other way; the % refers to the polarisation; note: potency is the fitted concentration of half-maximal effect; % is set by controls: 0 for no effect and ±100 for the full control effect
ClpP mod = qHTS Assay for Activators of ClpP; AID 651965, 2013; hit rate 1.9% among 340,000; Potency, µM (highest dose often 57.5 µM), for the others: at the highest dose activity change, negative = active; purified B. subtilis ClpP, FRET peptide cleavage, 20 min; active = well fitted falling curve with a large enough effect; inconclusive = small, poorly fitted or top-dose-only effect; inactive = no such curve, though single readings can be large or run the other way; note: potency is the fitted concentration of half-maximal effect; the source files actives as falling curves though it sought activators and does not explain the sign; nearly all actives have a fitted effect of over 65% in size
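FRET quenching reversal measured ClpP activation: 10 microg/mL B. subtilis ClpP at pH 8 with the FRET-FV decapeptide, read at 430 nm after 320 nm excitation. The 20-min minus 0-min signal was scaled between DMSO/no-enzyme wells and ADEP (5.8 microM final).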
Integrin act MD = qHTS for Activators of Integrin-Mediated Alleviation for Muscular Dystrophy; alpha7betagal myoblasts, beta-gal FDG fluorescence, 48 h; Potency, µM (series often up to 38.3 µM), for inactives: at the top dose activation, most hits filed as activators; hit rate 0.064% among 350,000; AID 624291, 2012;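 note: potency is the fitted concentration of half-maximal effect; 100% = response of the positive control SU9516; nearly all actives have a fitted effect of over 60% in size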
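alpha7betagal+/- myoblasts (passage 13, 250/well) treated 48 h at 37C with compounds at 1:260 dilution of DMSO stock. Lysed, then beta-galactosidase activity read as FDG fluorescence (ex 480/em 540) after 30 min, with pre-read for autofluorescence.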
PKM2 activator = qHTS Assay for Activators of Human Muscle isoform 2 Pyruvate Kinase. purified PKM2, Kinase-Glo ATP luminescence, activation; response scale: 0% is enzyme alone, no compound. Potency, µM (top dose mostly 57.5 µM), for inactives: top-dose activation, usual class: activators. hit rate 0.34% among 260,000; note: potency is the fitted concentration of half-maximal effect; % is set by controls: 0 for no effect and ±100 for the full control effect; nearly all actives have a fitted effect of over 55% in size
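Purified hPK-M2 (>95%) run at intermediate activity with 0.1 mM ADP and 0.5 mM PEP in 50 mM imidazole pH 7.2, KCl, MgCl2; 1 h room temperature. ATP formed read by Kinase-Glo luminescence; normalized to uninhibited and no-enzyme controls.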
IL2 activator = qHTS of IL-2 Activators. activation, % (series mostly up to about 46 µM). hit rate 0.065% among 360,000. IL-2 activation reporter assay, cell-based qHTS; stimulated with anti-CD3/CD4/CD28 beads; in transgenic mouse T cells; in the data active = activation above about 50%; inconclusive = mostly about 30% to 49%; note: 0% is about no effect
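Quantitative HTS in unstimulated transgenic mouse T cells, with memory T cells as non-tolerant control and PMA/ionomycin as tolerance-bypass control. Compound pretreatment lasted 60 minutes before 18 h bead stimulation; EGFP/DsRed fluorescence read.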
The depositor's hits bear a star; ? = inconclusive; · = no result shown; [ ] = remark or other dose. Unless noted, calls come from the whole dose curve; as a rule, active = well fitted curve in the direction sought with a large enough effect; inconclusive = small, poorly fitted or top-dose-only effect, or another doubt; inactive = no such curve, though single readings can be large; an effect the other way counts as inactive or inconclusive.

SMILES	USP2a inh	Pin1 inh	ClpP mod	Integrin act MD	PKM2 activator	IL2 activator
O=[N+]([O-])c1ccc(NC(=S)N2CCN(c3ccc(F)cc3)CC2)cc1	0%	-3%	18µM*	12%	-1%	-3
C=CCNc1nc(N2CCCCC2)c(C#N)c2c1CN(Cc1ccccc1)CC2	4%	5%	28µM*	-30%	0%	0
O=C(Cn1ncc2c3ccccc3n(Cc3ccccc3)c2c1=O)N1CCN(c2ncccn2)CC1	2%	26%	32µM*	-32%	-6%	-3
COc1ccc(-c2nc3ccc(NC(C)=O)cc3c(=O)n2Cc2cccc(Cl)c2)cc1COc1ccc(NC(C)=O)cc1	·	?	-24%	·	·	·
O=C(NNc1ccccc1C(F)(F)F)c1sccc1Cl	·	-4%	-1%	·	·	·
COC(=O)C1=C(C(=O)OC)[C@@H]2N(Cc3ccccc3)c3ccccc3[C@@]23C[C@@H](C(=O)OC)N(S(=O)(=O)c2ccc(Br)cc2)C3=N1	·	·	·	·	1%[11.5 µM]	·
Cc1ccc(OCCC(=O)NCCc2ccc(S(N)(=O)=O)cc2)cc1	0%	2%	13µM*	2%	3%	0
CN(C)S(=O)(=O)c1ccc(C(=O)NCCN2C(=O)S/C(=C\c3cccnc3)C2=O)cc1	1%	-3%	·	-14%	16µM*	-1
COc1cc(OC)c(/C=C/c2c3ccccc3cc[n+]2C)c(OC)c1	·	·	-1%	·	·	·
CC(C)(C)OC(=O)Nc1ncnc2c1C(c1ccccc1)c1c(ccc3ccccc13)O2 (stereo not given)	·	-1%	·	·	·	·
Cc1cccc(NC(=O)c2oc3c(c2C)-c2[nH]ncc2CC3)c1C	·	28%	-14%	·	·	·
OC(CNCCC1C=Nc2ccccc21)Cn1c2ccc(Cl)cc2c2cc(Cl)ccc21 (stereo not given)	?	12%	28µM*	-69%	2%	-1
COc1cc(NC(=O)CSc2nc(=O)n(CCCN3CCOCC3)c3c2CCC3)cc(OC)c1	2%	1%	25µM*	-26%	·	-2
COc1ccccc1C1/C(=C(/O)c2ccc(C)cc2)C(=O)C(=O)N1CC(C)O (stereo not given)	0%	-2%	28µM*	-14%	-2%	1
CCOC(=O)c1cc(-c2ccc(OC)cc2F)nc2c1c(C)nn2CCC#N	0%	-1%	25µM*	4%	1%	1
COc1ccc(C2Nc3ccccc3C(=O)N2CCc2ccc(Cl)cc2Cl)cc1COc1ccc(NC(C)=O)cc1 (stereo not given)	·	-5%	·	·	·	·
COc1nc(-c2cccs2)cc(-c2ccc(C)cc2)c1C#N	1%	-2%	4µM*	13%	6%	-2
O=C(O)c1cccc(Cn2c(Cl)c(/C=N/NC(=O)c3cc4ccccc4cc3O)sc2=O)c1	-2%	?	0%	?	32µM*	0
COC(=O)c1ccccc1NC(=O)C(CCS(C)(=O)=O)NC(C)=O (stereo not given)	-1%	4%	28µM*	-1%	1%	-2
C=C1CCN(C(C(=O)O)C(C)C)S(=O)(=O)c2ccccc21 (stereo not given)	·	-9%	·	·	·	·
Nc1cnccn1	·	·	4%	·	·	·
COc1ccc(C(=O)Nc2scc(-c3ccc(Cl)cc3Cl)c2C(N)=O)cc1	-3%	50%	28µM*	21%	?	0
Cc1ccccc1NC(=O)CSc1ccc(-c2ccco2)nn1	3%	1%	-21%	-18%	13%	0

High-throughput results deposited in PubChem BioAssay by National Center for Advancing Translational Sciences (NCATS).
